From PubChem
NS1 inh – inhibitors of influenza NS1 protein function; AID 2326; Potency, µM (series often up to 46.1 µM), for inactives: at the top dose activity, positive = more growth; 270,000 tested, 0.4% active; calls by dose curve; note: potency is the fitted concentration of half-maximal effect; actives are rising curves; nearly all actives have a fitted effect of over 50% in size
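A cell-based growth assay was used: compounds that relieve NS1-induced slow growth of budding yeast raise OD600. Assay medium was yeast nitrogen base with ammonium sulphate and -URA supplement, pH 6.0, with 2% galactose.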
Pf growth 48h – inhibits P. falciparum growth in the first generation, 48 h. 310,000 tested, 5.9% active. P. falciparum luciferase growth in erythrocytes, 48 h. Potency, µM (highest dose often 28.7 µM), inactives show at the highest dose activity change, negative = inhibition, actives largely listed as inhibitors. AID 504832; note: potency is the fitted concentration of half-maximal effect; % is set by controls: 0 for no effect and ±100 for the full control effect
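Luciferase-expressing parasites in RBCs, 2% Hct / 0.1% parasitemia final; RPMI 1640 + 0.5% Albumax; 37 C, 5% CO2, one generation; luminescence read-out, lower signal = inhibition.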
Giardia FBPA inh-1 – Giardia lamblia aldolase inhibition; Potency, µM (series often up to 59.6 µM), for the others: top-dose activity, negative = inhibition, actives largely listed as inhibitors; purified Giardia FBPA; AID 2451; A8B2U2; 290,000 tested, 0.71% active; note: potency is the fitted concentration of half-maximal effect; % is set by controls: 0 for no effect and ±100 for the full control effect; nearly all actives have a fitted effect of over 55% in size
Target sequence (A8B2U2 whole entry, looked up): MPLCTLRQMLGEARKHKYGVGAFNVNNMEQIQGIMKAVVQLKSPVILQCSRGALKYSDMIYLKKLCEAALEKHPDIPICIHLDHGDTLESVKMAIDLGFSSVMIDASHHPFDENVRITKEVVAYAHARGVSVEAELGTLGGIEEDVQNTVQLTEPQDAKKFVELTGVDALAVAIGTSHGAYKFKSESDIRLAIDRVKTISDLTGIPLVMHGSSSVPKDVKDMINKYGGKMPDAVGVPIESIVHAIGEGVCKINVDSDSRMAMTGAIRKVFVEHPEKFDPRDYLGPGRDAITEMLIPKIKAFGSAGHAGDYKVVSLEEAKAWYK
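40 nM FBPA preincubated 10 min at RT with compound (up to 57.5 uM final), then substrate plus GAPDH/TPI/NAD/arsenate coupling and diaphorase/resazurin added. Fluorescence read after 20 min at RT, 525/598 nm.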
Pf growth 96h – P. falciparum growth inhibition at 96 hour, primary screen for plastid delayed-death inhibitors; Potency, µM (titrated, usually from 28.7 µM), for inactives: top-dose activity change, negative = inhibition, actives largely listed as inhibitors; P. falciparum luciferase reporter growth, 96 h; 320,000 tested, 6.9% active; note: potency is the fitted concentration of half-maximal effect; % is set by controls: 0 for no effect and ±100 for the full control effect
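P. falciparum expressing integrated firefly luciferase, in erythrocytes at 2% hematocrit, 0.05% parasitemia, incubated with compounds 96 h at 37 C, 5% CO2. Growth inhibition read as loss of luminescence; two-generation exposure targets delayed-death apicoplast inhibitors.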
Cycloheximide cs – counter-screen hit for Shiga toxin inhibitors, cycloheximide. cell reporter, cycloheximide protein synthesis inhibition counterscreen. max response, %. 300,000 tested, 12% active. AID 2314; in the data active = max response mostly above about 13%, no sharp cut-off; inactive = mostly below about 14%; note: read at 38.3 µM for the half of the compounds with a filed dose; 0% is about no effect
Shiga toxin inh – blocks Shiga toxin action in Vero cells. 290,000 tested, 9.2% active. inhibition, % at 38.7 µM. Vero cells, Shiga toxin protein synthesis inhibition reporter; in the data active = inhibition mostly above about 28%, no sharp cut-off; inactive = mostly below about 43%; note: 0% is about no effect
NS1 inh valid – validation of influenza NS1 protein function inhibitors; shares compounds with NS1 inh; influenza NS1 function cell assay, 15-point titration; activity change, negative = inhibition, % at 32.9 µM; 1,400 tested, under 10 active; AID 492980; calls by dose curve; note: 0% is about no effect
Giardia growth – Giardia lamblia growth inhibition; Giardia lamblia trophozoite growth inhibition; shares compounds with Giardia FBPA inh-1; Potency, µM (titrated, usually from 57.5 µM), for the others: at the top dose activity change, negative = inhibition, hits mostly inhibitors; 1,500 tested, 5% active;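 note: potency is the fitted concentration of half-maximal effect; trophozoites exposed to compound for 48 h at 37 °C; % is set by controls: 0 for no effect and ±100 for the full control effect; nearly all actives have a fitted effect of over 70% in size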
Mammalian tox – toxic to mammalian cells in Giardia aldolase counter-screen; AID 2786; Potency, µM (series often up to 57.5 µM), without a hit: at the top dose viability change, negative = toxicity, usual class: inhibitors; shares compounds with Giardia FBPA inh-1; mammalian cell viability counter-screen, qHTS; 1,500 tested, 4% active;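 note: Chinese hamster ovary cells used as mammalian cytotoxicity surrogate; viability measured as cellular ATP by luminescence; potency is the fitted concentration of half-maximal effect; compound exposure lasted 48 h before reading; % is set by controls: 0 for no effect and ±100 for the full control effect; nearly all actives have a fitted effect of over 60% in size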
Giardia FBPA inh-2 – confirmation of Giardia fructose-bisphosphate aldolase inhibitors; AID 2787; purified Giardia aldolase enzyme activity, qHTS; Potency, µM (doses to about 57.5 µM), inactives show top-dose activity change, negative = inhibition, actives largely listed as inhibitors; 1,500 tested, 5% active; shares compounds with Giardia FBPA inh-1; note: potency is the fitted concentration of half-maximal effect; % is set by controls: 0 for no effect and ±100 for the full control effect; nearly all actives have a fitted effect of over 45% in size
Rabbit FBPA inh – selectivity test for Giardia aldolase inhibitors: rabbit aldolase | Rabbit muscle FBPA enzyme inhibition, selectivity counter-screen | Potency, µM (titrated, usually from 57.5 µM), for inactives: top-dose activity, negative = inhibition, most hits filed as inhibitors | 1,500 tested, 4% active | shares compounds with Giardia FBPA inh-1; note: potency is the fitted concentration of half-maximal effect; % is set by controls: 0 for no effect and ±100 for the full control effect; nearly all actives have a fitted effect of over 60% in size
Target sequence (P00883 whole entry, looked up): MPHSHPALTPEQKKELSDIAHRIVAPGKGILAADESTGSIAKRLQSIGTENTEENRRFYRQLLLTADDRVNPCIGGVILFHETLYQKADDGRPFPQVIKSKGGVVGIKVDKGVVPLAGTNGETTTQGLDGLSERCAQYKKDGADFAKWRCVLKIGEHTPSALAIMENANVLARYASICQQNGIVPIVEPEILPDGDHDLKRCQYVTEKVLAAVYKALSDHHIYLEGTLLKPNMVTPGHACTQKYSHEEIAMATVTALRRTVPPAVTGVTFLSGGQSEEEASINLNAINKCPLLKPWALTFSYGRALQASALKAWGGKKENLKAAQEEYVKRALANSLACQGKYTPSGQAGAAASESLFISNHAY
GAPDH counter – GAPDH inhibition flagged for Giardia aldolase hits; shares compounds with Giardia FBPA inh-1; GAPDH coupling enzyme counterscreen, biochemical, qHTS; Potency, µM (doses to about 57.5 µM), inactives show top-dose activity change, negative = inhibition, hits mostly inhibitors; 1,500 tested, 6% active; AID 2795; note: potency is the fitted concentration of half-maximal effect; % is set by controls: 0 for no effect and ±100 for the full control effect; nearly all actives have a fitted effect of over 55% in size
The depositor's hits bear a star; [ ] = another dose, or the depositor's remark. Sampled rows, rich in hits. Any-hit rate of the full collection: about 21%. Unless noted, calls come from the whole dose curve; as a rule, active = well fitted curve in the direction sought with a large enough effect; inconclusive = small, poorly fitted or top-dose-only effect, or another doubt; inactive = no such curve, though single readings can be large; an effect the other way counts as inactive or inconclusive.

How did CCOC(=O)NC(=O)CSc1nc2ccc(OCC)cc2[nH]1 do in these assays?
NS1 inh: 0%; Pf growth 48h: 19%; Giardia FBPA inh-1: 1%; Pf growth 96h: 10%; Cycloheximide cs: -3; Shiga toxin inh: -9

Results for O=C(CSc1nc2ccccc2c(=O)n1-c1ccc(F)cc1F)Nc1ccc2c(c1)CCC2 ?
NS1 inh: 13µM*; Pf growth 48h: 9.3µM*; Giardia FBPA inh-1: -4%; Pf growth 96h: inconclusive; Cycloheximide cs: 59*; Shiga toxin inh: 80*; NS1 inh valid: 2

Results for O=C(NCC1CCCO1)c1ccc(CNS(=O)(=O)c2cccc(Cl)c2)cc1 (stereo unspecified) ?
NS1 inh: -3%; Pf growth 48h: -16%; Giardia FBPA inh-1: -3%; Pf growth 96h: inconclusive; Cycloheximide cs: -2; Shiga toxin inh: -13

How did Cc1ccccc1-c1nc2ccccc2c(=O)n1/N=C/c1ccccc1[N+](=O)[O-] do in these assays?
NS1 inh: 3.2µM*; Pf growth 48h: inconclusive; Giardia FBPA inh-1: 4.5µM*; Pf growth 96h: 0%; Cycloheximide cs: 7; Shiga toxin inh: -18; NS1 inh valid: 16; Giardia growth: 10µM*; Mammalian tox: inconclusive; Giardia FBPA inh-2: inconclusive; Rabbit FBPA inh: inconclusive; GAPDH counter: 35µM*

Results for CCCOc1ccc(C(=O)CCC(=O)OCC(=O)Nc2ccc(OCC)cc2)cc1 ?
NS1 inh: 1%; Pf growth 48h: 18%; Giardia FBPA inh-1: 5%; Pf growth 96h: 54%; Cycloheximide cs: 7; Shiga toxin inh: 21

Results for Nc1nc(=S)n(-c2ccccc2)[nH]1 ?
Pf growth 48h: 45%; Giardia FBPA inh-1: 7.1µM*; Pf growth 96h: 374%; Cycloheximide cs: 10; Shiga toxin inh: 10; Giardia growth: 19%; Mammalian tox: -1%; Giardia FBPA inh-2: 2%; Rabbit FBPA inh: 5%; GAPDH counter: 9%

How did N#Cc1c(Cl)nc(SCc2ccccc2)nc1-c1ccccc1 do in these assays?
NS1 inh: inconclusive; Pf growth 48h: 9%; Giardia FBPA inh-1: -9%; Pf growth 96h: 7%; Cycloheximide cs: -4; Shiga toxin inh: 34; NS1 inh valid: -16

Results for COC(=O)[C@H]1C[C@@H]1[C@H](NC(=O)[C@H]1C[C@@H]1[C@H](NC(=O)OCc1ccccc1)c1ccccc1)c1ccccc1 ?
NS1 inh: 10µM*; Pf growth 48h: inconclusive; Giardia FBPA inh-1: -6%; Pf growth 96h: 15µM*; Cycloheximide cs: 4; Shiga toxin inh: 4; NS1 inh valid: -5

Results for Cc1ccccc1C(=O)N1CCC(C(=O)NCCc2ccc(S(N)(=O)=O)cc2)CC1 ?
NS1 inh: 8%; Pf growth 48h: -8%; Giardia FBPA inh-1: -6%; Pf growth 96h: -3%; Cycloheximide cs: -5; Shiga toxin inh: 4

Results for CCCNC(=O)C1CCN(S(=O)(=O)c2ccc3c(c2)OCCO3)CC1 ?
Pf growth 48h: inconclusive; Pf growth 96h: -17%

Results for O=C(Nc1ccc(N2CCN(C(=O)c3ccccc3)CC2)cc1)c1ccc([N+](=O)[O-])o1 ?
NS1 inh: 0%; Pf growth 48h: inconclusive; Giardia FBPA inh-1: -18%; Pf growth 96h: -2%; Cycloheximide cs: -11; Shiga toxin inh: -35

Results for CCCCn1c(N)c(N(CC)C(=O)C2CCN(C(=O)c3ccccc3C)CC2)c(=O)[nH]c1=O ?
Pf growth 48h: -10%; Pf growth 96h: -11%

How did COc1cccc(C(=O)N2CCN=C2SCc2cccnc2)c1OC do in these assays?
NS1 inh: 1.6µM*; Giardia FBPA inh-1: 4%; Pf growth 96h: inconclusive; Cycloheximide cs: -8; Shiga toxin inh: -17; NS1 inh valid: -15

What do the screens show for `COc1ccccc1NC(=O)C/C(N)=N/O`?
NS1 inh: 13µM*; Giardia FBPA inh-1: -1%; Pf growth 96h: -7%; Cycloheximide cs: 3; Shiga toxin inh: -2; NS1 inh valid: 17

Results for O=C(NC1CC1)c1ccc(CS(=O)(=O)c2c(Cl)cccc2Cl)o1 ?
NS1 inh: 4.5µM*; Giardia FBPA inh-1: 1%; Pf growth 96h: 26%; Cycloheximide cs: -2; Shiga toxin inh: 28; NS1 inh valid: 6

How did O=C(O)/C=C/C(=O)Nc1ccc(O)cc1 do in these assays?
NS1 inh: -1%; Pf growth 48h: 41%; Giardia FBPA inh-1: inconclusive; Pf growth 96h: 10µM*; Cycloheximide cs: 12; Shiga toxin inh: 2; Giardia growth: 16%[38.3 µM]; Mammalian tox: inconclusive; Giardia FBPA inh-2: 5.2µM*; Rabbit FBPA inh: inconclusive; GAPDH counter: 5.8µM*

Results for Cc1ccc(CCNC(=O)C2CCN(S(=O)(=O)c3ccc4c(c3)NC(=O)CO4)CC2)cc1 ?
NS1 inh: 10%; Pf growth 48h: -23%; Pf growth 96h: inconclusive; Cycloheximide cs: -3; Shiga toxin inh: 5

How did COC(=O)C1=C(C(=O)OC)[C@@H]2Nc3ccccc3[C@@]23C[C@@H](C(=O)OC)N(S(=O)(=O)c2ccc(C#N)cc2)C3=N1 do in these assays?
Giardia FBPA inh-1: 3%[12.9 µM]
